Sm TGR inh – inhibitors of Schistosoma mansoni thioredoxin glutathione reductase; Potency, µM (series often up to 114 µM), for inactives: at the highest dose activity change, negative = inhibition, usual class: inhibitors; AID 485364; Q962Y6; 360,000 tested, 3% active; purified TGR, DTNB reduction, TNB absorbance 405 nm; further: potency means the concentration at half of the fitted maximal effect; nearly all actives have a fitted effect of over 60% in size
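First, TGR (20 nM dispensed) and NADPH were mixed with compound. Second, a 15 min room-temperature incubation followed. Third, further NADPH and then DTNB were added to start the reaction. Finally, TNB absorbance was monitored kinetically.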
Pf growth 48h – P. falciparum growth inhibition at 48 hours (one generation) | P. falciparum luciferase growth in erythrocytes, 48 h | Potency, µM (titrated, usually from 28.7 µM), without a hit: top-dose activity change, negative = inhibition, usual class: inhibitors | 310,000 tested, 5.9% active | AID 504832; further: potency means the concentration at half of the fitted maximal effect
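Here the parasites carry a stable luciferase gene and grow inside erythrocytes in Albumax-based RPMI medium with compound for one erythrocytic cycle. Activity is scored as loss of luminescent signal.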
HCMV antiviral – human cytomegalovirus inhibition; HFF cells, HCMV-luciferase reporter, 72 h; stronger effect = lower value; activity change, negative = inhibition, % at 57.5 µM; 410,000 tested, 4.5% active; in the data active means activity change below about -60%; inconclusive means no clear call, values can overlap the other calls; inactive means above about -39%
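Luciferase read-out from HCMV-luciferase-infected HFFs (MOI 1 PFU/cell) 72 h post infection at 37C; compounds added after 16 h cell attachment; activity normalized between buffer-only basal and Salinomycin (10uM) inhibitor controls.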
Giardia FBPA inh – Giardia lamblia aldolase inhibition; A8B2U2; purified Giardia FBPA; Potency, µM (highest dose often 59.6 µM), without a hit: at the top dose activity, negative = inhibition, actives largely listed as inhibitors; 290,000 tested, 0.71% active; further: potency means the concentration at half of the fitted maximal effect; nearly all actives have a fitted effect of over 55% in size
Target sequence (A8B2U2 whole entry, looked up): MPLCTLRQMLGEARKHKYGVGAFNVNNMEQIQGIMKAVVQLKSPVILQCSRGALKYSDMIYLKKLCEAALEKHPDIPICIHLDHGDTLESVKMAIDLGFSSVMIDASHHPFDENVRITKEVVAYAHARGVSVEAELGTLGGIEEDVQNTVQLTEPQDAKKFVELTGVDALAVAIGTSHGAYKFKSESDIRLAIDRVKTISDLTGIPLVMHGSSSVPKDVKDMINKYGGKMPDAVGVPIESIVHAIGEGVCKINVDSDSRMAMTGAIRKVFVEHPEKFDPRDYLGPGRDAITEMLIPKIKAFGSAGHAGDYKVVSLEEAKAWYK
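Giardia FBPA (40 nM reagent) was preincubated 10 min at RT with compound (up to 57.5 uM final), then substrate plus GAPDH/TPI/NAD/arsenate coupling system with diaphorase/resazurin was added; resorufin fluorescence (525/598 nm) was read after 20 min.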
Pf growth 96h – P. falciparum growth inhibition at 96 hour, primary screen for plastid delayed-death inhibitors; 320,000 tested, 6.9% active; AID 504834; P. falciparum luciferase reporter growth, 96 h; Potency, µM (top dose mostly 28.7 µM), inactives show top-dose activity change, negative = inhibition, hits mostly inhibitors; further: potency means the concentration at half of the fitted maximal effect
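Erythrocytes infected with luciferase-expressing P. falciparum were dispensed at 2% hematocrit and 0.05% parasitemia (final), then incubated with compounds 96 hours at 37 C in 5% CO2. Luminescence after detection reagent addition reported growth.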
* hit, by the source's call; ? = inconclusive; . = not tested or not shown; [ ] = another dose, or the depositor's remark. Only some compounds are listed: those with a hit (about 14% of all), similar ones and a draw of the others. Unless noted, the call rests on the fitted dose curve; in most records, active means well fitted curve in the direction sought with a large enough effect; inconclusive means small, poorly fitted or top-dose-only effect, or another doubt; inactive means no such curve, though single readings can be large; an effect the other way counts as inactive or inconclusive. On the % scale 0 is the no-effect control and ±100 the full control effect.

SMILES	Sm TGR inh	Pf growth 48h	HCMV antiviral	Giardia FBPA inh	Pf growth 96h
COc1cccc(C(=O)c2cn(CC(=O)Nc3cccc(Cl)c3C)c3nc(C)ccc3c2=O)c1	-2%	.	-1	.	.
CN(Cc1ncc[nH]1)Cc1cn(-c2ccccc2)nc1-c1ccc2c(c1)OCO2	8%	?	?	7%	-17%
N#C/C(=N\Nc1ccc(Cl)cc1)C(=O)c1ccsc1	-5%	45%	-64*	-13%	31%
Cc1ccc(-n2c(C)cc(C(=O)OCC(=O)N(C)C3CCS(=O)(=O)C3)c2C)cc1 (stereo unspecified)	-8%	1.7µM*	-18	0%	42%
COc1ccc(C2C(C#N)=C(C)NC(C)=C2C(=O)OC(C)C)c(OC)c1 (stereo unspecified)	-7%	7.4µM*	63	-3%	4.7µM*
COC(=O)[C@@]1(Cc2ccc(OC)cc2)[C@H]2c3cc(C(=O)N4CCCC4)n(CCSCCO)c3C[C@H]2CN1C(=O)c1ccccc1	-29%	1µM*	.	-9%	1.7µM*
CCOC(=O)c1cnc2c(N=Nc3cccc(Cl)c3)c(N)nn2c1N	11%	13%	17	5%	0.66µM*
CCOC1=C2CN(S(=O)(=O)c3ccc(C)cc3)[C@H](c3ccccc3)C[C@@H]2N(S(=O)(=O)c2ccc(C)cc2)[C@H](c2cccc(C)c2)C1	.	.	-19	.	.
Cc1ccccc1OCC(=O)Nc1ccc(C(=O)OCc2cc(=O)n3c(C)csc3n2)cc1	5%	.	-87*	.	.
CC(C)CCON=O	.	-5%	.	.	-2%
CCN(CC)CCCC(C)n1c(-c2ccccc2)nc2c(NCCO)nc(C)nc21 (stereo unspecified)	.	.	.	1%	.
Nc1nc2c(ncn2[C@@H]2O[C@H](C(=O)N[C@H](Cc3ccccc3)C(=O)NCCCc3ccccc3)[C@@H](O)[C@H]2O)c(=O)[nH]1	.	.	24	.	.
COc1ccc(CNC(=O)C2CCC(=O)N(CCCN3CCCC3=O)C2)c(OC)c1 (stereo unspecified)	-2%	5%	2	.	-21%
CC(C)N1CCN(Cc2cnc(N3CCCC3)s2)CC1CCO (stereo unspecified)	11%	8%	121	-3%	9.3µM*
O=c1[nH]c2ccc(NCc3ccccc3OCc3ccc(Cl)cc3)cc2[nH]1	?	-18%	-73*	-1%	?
O=C1CSC(c2ccc([N+](=O)[O-])cc2)N1Cc1ccccc1 (stereo unspecified)	-5%	-10%	6	0%	-9%
CCCOC(=O)c1ccc(NC(=O)c2ccccc2[N+](=O)[O-])cc1	0%	39%	-100*	-17%	?
Cc1ccc2occ(/C=C/C(=O)c3ccccc3O)c(=O)c2c1	9%	20%	6	.	35%
CC1CCN(CCCNC(=O)c2cc3c(Cl)nc4ccccc4c3s2)CC1	0%	?	-91*	0%	9%
CCNC(=S)NNC(=O)Cn1c(=O)c2c(ncn2CCOC)n(Cc2ccccc2)c1=O	-8%	-14%	10	-28%	?
CCCS(=O)(=O)c1nc(S(=O)(=O)c2ccc(C)cc2)c(N2CCOCC2)s1	-3%	12µM*	-63*	14%	-23%
Cc1cc(C(=O)COc2ccc(F)cc2Br)c(C)n1C	-27%	-16%	13	-1%	-6%
Cc1ccccc1OCCC(=O)NNC(=O)c1ccccc1F	.	.	69	.	.
COc1ccc(NC(=O)C2(C)CCN2Cc2ccc(OC(F)(F)F)cc2)cc1OC (stereo unspecified)	.	.	1	.	.
O=C(OCc1cc(=O)n2nc(C3CC3)sc2n1)c1cccc(NC(=O)c2ccccc2Cl)c1	-1%	.	11	.	.
SMILES	Sm TGR inh	Pf growth 48h	HCMV antiviral	Giardia FBPA inh	Pf growth 96h
CC(=O)c1c(C)[nH]c(C(=O)Nc2ccc(C)c(S(=O)(=O)Nc3ccc(C)cc3C)c2)c1C	-13%	13µM*	0	1%	?
Cc1ccc(NS(=O)(=O)c2cccc3cccnc23)cc1Cl	-23%	-29%	-94*	-9%	24%
Cc1[nH]c2ccccc2c1C(=O)CSc1nc2ccccc2c(=O)n1-c1ccccc1F	.	-17%	-89*	-3%	?
COc1cc2oc(=O)c(CC(=O)N3CCCCC3)c(C)c2cc1OC	0%	.	-15	.	.
COCCNC(=O)C1(C)CCCN(C(=O)c2ccc(OC)c(OC)c2)C1 (stereo unspecified)	.	.	-26	.	.
COc1ccc(-c2csc(NC(=O)CSCc3c(C)noc3C)n2)c(OC)c1	-10%	?	-30	.	10µM*
CC(C)C[C@H](N)C(=O)N[C@H](C(=O)N[C@@H](CCCN=C(N)N)C(=O)N[C@H](CS)C(=O)NCC(=O)N[C@@H](CCCCN)C(=O)N[C@@H](Cc1cnc[nH]1)C(=O)N[C@@H](CO)C(=O)N[C@@H](CCCN=C(N)N)C(=O)O)C(C)C	.	.	.	5%	.
CC(C)Cn1nc(C(=O)NCc2ccccc2CN2CCCC2)c2ccccc2c1=O	28µM*	?	-24	.	?
O=P(O)(O)OP(=O)(O)OP(=O)(O)O	.	4%	.	.	7%
Clc1ccccc1CSc1nc2ccncc2[nH]1	4%	.	-30	-11%	?
CC(=O)OCC1=C(C(=O)O)N2C(=O)C(NC(=O)c3ccc(COc4cccc(Cl)c4Cl)o3)C2SC1 (stereo unspecified)	20µM*	?	9	-6%	36%
COc1ccc(C(c2nnnn2Cc2cccs2)N2CCN(c3ccccc3F)CC2)cc1OC (stereo unspecified)	-9%	2.3µM*	-14	?	.
CCN(CC)S(=O)(=O)c1ccc(N2CCOCC2)c(NC(=O)COc2ccc(Cl)cc2)c1	4%	?	?	-3%	?
COc1cccc(/C=N/NC(=O)CN2CC(c3ccccc3)CC2=O)c1OC (stereo unspecified)	-2%	-10%	?	9%	21%
CC(=O)Nc1ccc(Nc2nc(C)c([N+](=O)[O-])c(Nc3ccc(NC(C)=O)cc3)n2)cc1	-16%	-26%	26	1%	2.1µM*
CCOc1ccc(C(=O)N[C@H](C(=O)Nc2cccc(S(=O)(=O)N3CCCCC3)c2)C(C)C)cc1	3%	?	-38	-1%	10µM*
CCCCNC(=O)C1(C)CCCCN1C(=O)C1(c2ccc(Cl)cc2)CCCC1 (stereo unspecified)	.	.	-34	.	.
COC(=O)[C@H](Cc1ccccc1)NC(=O)[C@@H](C)CO	.	.	.	-1%[12.9 µM]	.
CC(C)CCC(C)N=Cc1c(O)n(Cc2ccccc2)c(=O)c2ccccc12 (stereo unspecified)	-4%	?	7	-9%	.
CO[C@H]1COC(=O)[C@H]2CCCN2C(=O)[C@@H](C)COC(=O)C/C=C\[C@@H]1C	.	.	.	-1%[12.9 µM]	.
Cn1c(COc2ccccc2)nnc1SCc1nc2ccccc2[nH]1	4%	-14%	10	0%	1.5µM*
Clc1ccc2c(c1)-c1ccccc1C1=NCCN12	.	.	-96*	.	.

Source: PubChem BioAssay (National Center for Advancing Translational Sciences (NCATS))
